Experimental data as given in PubChem BioAssay AID624330 (Southern Research Specialized Biocontainment Screening …, 2012).
Hit rate of the full screen: of about 340,000 compounds, about 2,100 (0.62%) were called active.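 The calls were made as follows: active = first-screen hits whose inhibition reached a set limit at any dose in the follow-up dose series; inconclusive = inhibition above the set first-screen limit but never retested; inactive = the rest.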 These entries were drawn from the full list. Measured potencies and affinities stand elsewhere.

target: Rac GTPase-activating protein 1 (Homo sapiens) (UniProt Q9H0H5); assay: blockers of MgcRacGAP-driven Rac1 GTP hydrolysis – biochemical, ADP Hunter fluorescence, primary and confirmatory, confirmation (AID 624330); conditions: MgcRacGAP-stimulated Rac1 GTP hydrolysis, at 30 µM, hits give high values, GST-tagged Rac1 F28L mutant substrate;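 also: fluorescence reports GDP produced by GAP-driven GTP hydrolysis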
Sequence (Q9H0H5 whole entry, looked up): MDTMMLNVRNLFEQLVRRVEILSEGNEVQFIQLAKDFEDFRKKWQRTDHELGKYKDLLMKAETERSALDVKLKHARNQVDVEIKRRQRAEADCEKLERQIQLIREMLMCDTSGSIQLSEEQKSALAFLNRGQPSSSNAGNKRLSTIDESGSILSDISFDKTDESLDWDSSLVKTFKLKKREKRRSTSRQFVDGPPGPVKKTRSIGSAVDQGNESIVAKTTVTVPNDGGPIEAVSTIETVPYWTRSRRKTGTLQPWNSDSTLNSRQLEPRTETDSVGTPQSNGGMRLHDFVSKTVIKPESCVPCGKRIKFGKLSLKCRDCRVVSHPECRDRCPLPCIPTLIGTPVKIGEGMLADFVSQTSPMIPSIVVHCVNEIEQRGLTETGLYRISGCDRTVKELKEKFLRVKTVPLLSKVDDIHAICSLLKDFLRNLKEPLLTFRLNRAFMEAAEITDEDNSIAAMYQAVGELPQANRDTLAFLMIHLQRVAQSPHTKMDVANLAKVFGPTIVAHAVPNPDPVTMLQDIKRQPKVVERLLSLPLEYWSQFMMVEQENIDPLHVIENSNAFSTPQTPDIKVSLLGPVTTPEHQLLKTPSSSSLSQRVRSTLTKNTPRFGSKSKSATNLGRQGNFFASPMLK

inhibition, inactive:
CN1C(=O)C(C)(C)c2cc(S(=O)(=O)N3CCCC(C(=O)NCc4ccc(F)cc4)C3)ccc21 (stereo unspecified) 17.2%
CCC(CC)C(=O)Nc1ccc(C(=O)Nc2cc(C)on2)cc1 5%
COc1ccc(CNC(=O)C(=O)NCC2OCCCN2S(=O)(=O)c2cccs2)cc1 (stereo unspecified) 8.22%
COc1cc(C2Nn3c(nnc3-c3ccccc3OC)S2)ccc1O (stereo unspecified) 3.42%
N#CC1=C(N)OC(c2ccccc2)=C(C#N)C1c1ccc2c(c1)OCO2 (stereo unspecified) -0.39%
CC(C)Cc1ccc(C(=O)NCCOc2ccccc2)o1 5.6%
CNC(=O)c1c(NC(=O)c2ccc(S(=O)(=O)N3CC(C)OC(C)C3)cc2)sc2c1CCN(C(C)C)C2 (stereo unspecified) 11.2%
Cc1ccc(C(=O)NCC(=O)Nc2ncccc2C)s1 -8.48%
Cc1ccc(C(=O)Nc2ccncc2)cc1S(=O)(=O)N1CCOCC1 5.06%
CCOc1ccc(CCN2C(=S)N([C@@H](CC(C)C)CN3CCCC3CN3C(=S)NC[C@@H]3Cc3ccc(O)cc3)C[C@@H]2Cc2ccccc2)cc1 (stereo partly specified) -2.29%
C[C@H](CO)N1C[C@H](C)[C@@H](CN(C)C(=O)c2ccccc2)OCc2cnnn2CCCC1=O 16.3%
Oc1ccccc1N=Cc1ccc[nH]1 16.7%
O=C(Nc1ccccc1O)c1ccc([N+](=O)[O-])cc1 6.91%
O=C(CN1CCOCC1)Nc1ccc(-c2nc3ccccc3[nH]2)cc1 10.7%
CC(C)C[C@@H](C(=O)O)N(Cc1cccc(CN([C@@H](CC(C)C)C(=O)O)S(C)(=O)=O)c1)S(C)(=O)=O 9.29%
CC1=C(C(=O)Nc2ccccc2C)C2(CCCC2)C(C(N)=O)C(=O)N1 (stereo unspecified) -3.29%
CCOC(=O)c1cnc2c(-c3ccccc3)cnn2c1C 8.8%
CCNC(=O)CSC1=N/C(=C\c2ccc(O)c(OCC)c2)C(=O)N1c1ccc(OC(F)F)cc1 7.81%
NC(=O)CSC1=N/C(=C\c2ccco2)C(=O)N1c1ccc(OC(F)F)cc1 9.08%
CCC(C)[C@H](NC(=O)N1CCN(C)CC1)C(=O)OC (stereo partly specified) 3.84%
Cc1ccc(C(=O)Nc2cccc(Oc3ccccc3)c2)o1 1.9%
Nc1ccc(C(=O)OCCCc2nc3ccccc3[nH]2)cc1 10%
Nc1ccc(C(=O)OCCCc2nc3cc4ccccc4cc3[nH]2)cc1 14.4%
c1ccc2[nH]c(CCCCc3nc4ccccc4[nH]3)nc2c1 7.39%
c1ccc2[nH]c(CCCc3nc4ccccc4[nH]3)nc2c1 -1.49%
c1ccc(Cc2nc3ccccc3[nH]2)cc1 -0.91%
Cc1ccc2nc(Cc3ccc(N)cc3)[nH]c2c1 6.07%
CCOCCCN(C(=O)CCC(=O)Nc1cc(C)on1)C(C(=O)NC(C)(C)C)c1ccccc1Cl (stereo unspecified) 5.98%
COc1ccc(-c2c(NC(=O)CC(C)C)n(C)c3ccccc3c2=O)cc1OC 4.25%
Cn1c(COc2ccc([N+](=O)[O-])cc2)nnc1SCC(=O)NCC1CCCO1 (stereo unspecified) 5.87%
CCN(CC)CCCNc1nc2ccccc2[nH]1 7.22%
CCN(CC)CCCNc1nc(-c2ccccc2)nc2ccccc12 17.7%
CCCCCC(O)CCCC(=O)O (stereo unspecified) 7.64%
CCCCCCCCCCCCCCC(O)C[N+](C)(CCO)CCO (stereo unspecified) 20.8%
CCOc1ccc(-n2nc3c(SCCN4CCCC4)nnc(C)c3c2C)cc1 10.3%
Oc1ccccc1Cc1c(O)ccc2ccccc12 23.7%
c1ccc2c(c1)ccc1ccccc12 -3.62%
COc1ccc2c(c1)S(=O)(=O)c1ccccc1N2 11.9%
COc1ccc(N/C=C2/Sc3ccccc3NC2=O)cc1 17.3%
c1ccc2c(c1)Nc1nccnc1S2 28.4%
c1ccc2c(c1)Nc1cc3ccccc3cc1S2 14.6%
FC(F)(F)c1cnc2c(c1)Nc1ccccc1S2 10.2%
Clc1cc2c(nn1)Nc1ccccc1S2 6.5%
Cn1c(N)c(C(=O)CSc2nnc(C3CC3)n2Cc2ccccc2)c(=O)[nH]c1=O 2.66%
N#Cc1ccc(OCC(=O)N2CCN(S(=O)(=O)c3cccc(Cl)c3)CC2)cc1 -0.69%
COc1ccc(NC(=O)CN(C)C(=O)/C=C/c2cn(-c3ccccc3)nc2-c2ccc(C)cc2)cc1 9.39%
CCOC(=O)Cc1csc(NC(=O)c2csc(C)c2)n1 9.83%
Cc1cc(OCCN2CCCC2)ccc1[N+](=O)[O-] 19.6%
Cc1cc(OCCN2CCC(Cc3ccccc3)CC2)ccc1[N+](=O)[O-] 22%
O=C(c1ccccc1)c1ccc(OCCOCCN2CCN(Cc3ccccc3)CC2)cc1 25.1%
CCOc1ccccc1OCCOCCN1CCN(Cc2ccccc2)CC1 26.4%
COc1cccc(NS(=O)(=O)c2c(C)nc3sccn3c2=O)c1 4.23%
CCc1cc(C(=O)NCC(c2ccco2)N2CCCCC2)sc1C (stereo unspecified) 5.34%
Cc1cccc(C(=O)OCC(=O)N2CCCCCC2)c1C 2.72%
CCN(C[C@H]1N[C@@](Cc2ccccc2)(C(=O)OC)[C@H]2C(=O)N(Cc3ccccc3)C(=O)[C@@H]12)C(=O)Nc1ccc(C)cc1 4.71%
CCOC(=O)c1ccc(NC(=S)N2CCC(C(N)=O)(N3CCCCC3)CC2)cc1 -1.44%
CCN(CC)CCSc1nc(O)c(Cc2ccccc2)c(=O)n1-c1ccccc1 2.56%
Cc1ccc(NC(=O)CN2CCOCC2)cc1S(=O)(=O)N1CCCCC1 7.06%
Cc1ccccc1NC(=O)C(=O)NCCCN1CCOCC1 4.72%
O=C(CNCCN1CCOCC1)Nc1ccccc1Sc1ccccc1 24.9%
CCN1CCN(CC(=O)Nc2ccc(Cl)c(S(=O)(=O)N(C)C)c2)CC1 28.1%
Cc1ccc(NC(=O)CCl)cc1S(=O)(=O)N1CCCCCC1 4.4%
Cc1ccc(C(=O)NCCCN2CCOCC2)cc1S(=O)(=O)N1CCCCC1 1.84%
CN(C)S(=O)(=O)c1cc(NC(=O)CN2CCOCC2)ccc1Cl 2.76%
Cc1ccccc1C(=O)NCC(=O)Nc1ccc(C)c(S(=O)(=O)N2CCCCCC2)c1 -0.01%
CC(Oc1cccc(Cl)c1)C(=O)N1CCN(c2ncccn2)CC1 (stereo unspecified) 3.63%
O=C(Nc1ccccc1C(=O)O)c1cc(S(=O)(=O)N2CCOCC2)cs1 3.51%
Cc1ccc(/C=N/N2CCN(C3c4ccccc4-c4ccccc43)CC2)o1 8.36%
COc1ccc(N2CCN(C(=O)c3cc4c(s3)CCCCC4)CC2)cc1 14.7%
COCCn1c(SCC(=O)N2CCCCCC2)nnc1-c1ccco1 3.7%
CCC(CNC(=O)c1c(C)nn(-c2ccccc2)c1Cl)c1ccccc1 (stereo unspecified) -0.7%
Cc1ccc(S(=O)(=O)N2CCCCC2)cc1C(=O)N(C)CCOc1ccccc1 8.29%
O=C(Cn1cnc2c(nnn2-c2ccc(F)cc2)c1=O)NCC1CCCO1 (stereo unspecified) 8.9%
Cc1cc(C)n(CCc2nc3c4ccccc4n(CC#N)c(=O)n3n2)n1 3.22%
COc1cc(-c2csc(CCn3nc(C)cc3C)n2)cc(OC)c1OC 4.55%
COC(=O)C1CCN(S(=O)(=O)Cc2ccccc2Cl)CC1 7.49%
COc1cc(OC)c(OC)cc1C#N 2.13%
COc1cc2c(cc1OC)C1(CCCC1)CNC2C (stereo unspecified) 1.49%
O=C(Nc1ccc(F)cc1)C(NC1CCCCC1)c1ccccc1 (stereo unspecified) 9.33%
COc1ccc(C2=NS(=O)(=O)N(C)C(C(=O)N3CCCCC3C)=C2)cc1 (stereo unspecified) 2.61%
COc1ccc(C(C)C)cc1S(=O)(=O)Nc1ccccn1 -2.56%
COc1ccc(N(C(=O)c2ccncc2)S(=O)(=O)c2cccs2)cc1 5.29%
COc1ccc(C(=O)N(c2ccc(OC)cc2)S(=O)(=O)c2cccs2)cc1 3.2%
O=C(Nc1ccc(-c2nc3ccccc3[nH]2)cc1)c1ccc2c(c1)OCO2 0.3%
COc1ccccc1C1C2=C(N=C3SCC(=O)N31)c1ccccc1CC2 (stereo unspecified) 7%
CCOC(=O)c1cc(-c2ccccc2)nn1CCC#N 8.67%
COc1ccc(OCc2nn3c(Cn4cnc5ccccc54)nnc3s2)cc1 19.9%
Cc1ccnc(SCc2cn3c(C)cccc3n2)n1 0.6%
COc1cc(/C=C/C(=O)OCC(=O)NCCC2=CCCCC2)cc(OC)c1OC -10.3%
COc1ccc(/C=C/C(=O)OCC(=O)NCCC2=CCCCC2)cc1OC 4.2%
COc1cccc(/C=C/C(=O)OCC(=O)NCC2CCCCC2)c1OC -1.97%
COc1cc(/C=C/C(=O)OCC(=O)NC2CCS(=O)(=O)C2)ccc1OC(F)F (stereo unspecified) 2.44%
COc1ccc(/C=C/C(=O)OCC(=O)NC2CCS(=O)(=O)C2)cc1 (stereo unspecified) -1.92%
COc1cc(/C=C/C(=O)OCC(=O)NC2CCCCCCC2)ccc1O 26.5%
CCCSCCCNC(=O)c1ccc(C)c(NC(=O)C2=C(C)OCCS2)c1 6.84%
CCC(=O)N1C(=O)CCN(C(C)=O)c2ccccc21 11.8%
